The values below come from PubChem BioAssay AID602233 (National Center for Advancing Translational Sciences (NCATS), 2012).

Hit rate of the full screen: of about 380,000 compounds, about 170 (0.045%) were called active. The entries come from a sample that favours actives as a whole. Unmarked numbers belong to inactive results. Calls follow the shape of the dose curve; as a rule, active = well fitted inhibition curve with a large enough effect; inconclusive = small, poorly fitted or top-dose-only effect; inactive = no such curve, though single readings can be large or run the other way.
Potency is read from the fitted curve at half-maximal effect.

Phosphoglycerate kinase, glycosomal (Trypanosoma brucei brucei), sequence (P07378 whole entry, looked up): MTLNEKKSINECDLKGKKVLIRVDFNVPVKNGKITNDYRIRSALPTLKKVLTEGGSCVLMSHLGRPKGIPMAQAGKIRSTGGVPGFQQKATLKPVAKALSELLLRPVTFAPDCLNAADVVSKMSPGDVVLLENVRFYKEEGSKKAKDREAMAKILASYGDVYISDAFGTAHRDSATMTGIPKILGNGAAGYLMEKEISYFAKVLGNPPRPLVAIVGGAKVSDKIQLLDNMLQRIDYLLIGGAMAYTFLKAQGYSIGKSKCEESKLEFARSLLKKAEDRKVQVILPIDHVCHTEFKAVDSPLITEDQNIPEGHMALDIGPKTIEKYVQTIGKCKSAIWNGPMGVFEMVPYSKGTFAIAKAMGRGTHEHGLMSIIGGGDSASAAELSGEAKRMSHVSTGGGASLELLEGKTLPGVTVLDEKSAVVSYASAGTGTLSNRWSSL

The experiment has as its target Phosphoglycerate kinase, glycosomal (Trypanosoma brucei brucei) (UniProt P07378). Nature of the experiment: qHTS Assay to Find Inhibitors of Phosphoglycerate Kinase. Also: nearly all actives have a fitted effect of over 60% in size. As to conditions: PGK/GAPDH coupled, Kinase-Glo luminescence, 60 min; series mostly up to 57.5 µM; activity change, negative = inhibition: at the top concentration. The source says:
Several species of the Trypanosomatidae family of parasitic protozoans cause a spectrum of diseases throughout the tropical and subtropical world. Sleeping sickness, caused by two subspecies of Trypanosoma brucei, is endemic to areas of sub-Saharan Africa, while Chagas disease, a manifestation of Trypanosoma cruzi infection, is prevalent throughout Central and South America. In addition, many species of Leishmania are responsible for a range of cutaneous and visceral diseases, causing ulcers, destructive lesions and kalaazar, a lethal infection of the viscera. Collectively, these organisms infect 30 million people worldwide (~500 million live in endemic areas), and account for ~130,000 deaths annually. Given their debilitating and prevalent nature, trypanosomatid parasites impose a heavy medical, economic and social burden on entire populations, primarily in the developing world. The problem is further exacerbated by the fact that existing treatments have progressed little in the past 50 years, and current drugs show high toxicity and poor efficacy. […] Blood-stream stages of T. brucei are entirely dependent on glycolysis as a source of ATP, and the tricarboxylic acid cycle and oxidative phosphorylation are both repressed. Glycolysis in axenically cultured T. cruzi, representing the intracellular pathogenic stage, is also essential for these parasites. […] Previous studies have shown that the glycolytic enzyme, phosphoglycerate kinase (PGK), is a viable target for drugs to kill these parasites. […] NIH Molecular Libraries Probe Production Network [MLPCN] NIH Chemical Genomics Center [NCGC] MLPCN Grant: R03 MH093212 PI Name: Malcolm Walkinshaw, University of Edinburgh
3ul of substrate/PGK buffer (columns 1,2,5-48) are dispensed into Greiner white solid bottom 1536-well assay plates; columns 3-4 receive only TEA buffer as 0x PGK controls. Compounds are then transferred via Kalypsys pin tool equipped with 1536-pin array (10nl slotted pins, V&P Scientific, San Diego, CA). Following addition of compound, 1ul of GAPDH (100nM final concentration, all columns) is added to initiate the reaction (this upstream coupling enzyme is necessary for in-well production of PGK substrate, 1,3-bisphosphoglycerate (1,3-BPG), which is unstable and not commercially available). The plates are then incubated at room temperature for 60 minutes. Kinase-Glo Plus reagent is added (2ul) and plates incubated for 10 minutes, before being transferred to a ViewLux high-throughput CCD imager (PerkinElmer) wherein single end-point measurements of luminescence are acquired using a clear filter. All reagents are diluted in an assay buffer consisting of 100mM TEA (pH 7.6), 5mM MgCl2 and 0.01% Tween-20.
For `O=C1NC(=O)N(Cc2ccco2)C(=O)/C1=C\c1ccc(-c2ccc(F)cc2)o1`, the “activity change, negative = inhibition” value is -16.2%.

With `COc1cccc(N2C(=O)NC(=O)/C(=C\c3ccc([N+](=O)[O-])s3)C2=O)c1`, the “activity change, negative = inhibition” value was -20%.

For the compound `COc1ccc(N2C(=O)/C(=C/c3ccco3)C(=O)NC2=S)cc1`, the Potency was 12.6 µM (active).

As for `N[C@@H](Cc1c[nH]c2ccccc12)c1nnc(SCc2c(F)cccc2Cl)o1`, the “activity change, negative = inhibition” value was -1.8%.

Turning to `c1ccc(C2NCc3ccccc3-n3cccc32)cc1` (stereo not given), the “activity change, negative = inhibition” value was -1.24%.
